# Assay results published in PubChem BioAssay (NCATS).
# Results filed as inconclusive are left out. Entries that show only a call come without a potency. Unmarked numbers belong to inactive results. Activity calls are given as the source filed them. Calls follow the shape of the dose curve; as a rule, active = well fitted curve in the direction sought with a large enough effect; inconclusive = small, poorly fitted or top-dose-only effect, or another doubt; inactive = no such curve, though single readings can be large; an effect the other way counts as inactive or inconclusive.
# What was measured:
# KB-3-1 = assay: Cytotoxic Profiling of Annotated Libraries Using Quantitative High-Throughput Screening (AID 1296008); details: Five cell lines viability, CellTiter-Glo ATP luminescence, 48-72 h; max response: stronger effect = lower value; also: nearly all actives have a fitted effect of over 60% in size
# Summary of the method: (§1)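 Cytotoxicity was measured as CellTiter-Glo ATP luminescence, read after 10 min at room temperature. Compound treatment of the cells lasted 48 or 72 hr at 37 degrees Celsius in a qHTS format.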
# NIH3T3 = assay: as above; details: Five cell lines viability, CellTiter-Glo ATP luminescence, 48-72 h; max response: stronger effect = lower value
# Summary of the method: as §1
# C33A = assay: Primary qHTS to identify gynecologic anti-cancer compounds using libraries of approved drugs and bioactive compounds (AID 1345084); details: Gynecologic cancer cell panel viability, ATPlite luminescence, 48 h; series mostly up to 57.5 µM; also: nearly all actives have a fitted effect of over 55% in size
# Summary of the method: (§2)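 Cytotoxicity screen measuring ATP content by luciferase luminescence. Each compound is applied at five concentrations for 48 h at 37 C with 5% CO2.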
# CASKI = assay: as above; details: Gynecologic cancer cell panel viability, ATPlite luminescence, 48 h; series mostly up to 57.5 µM
# Summary of the method: as §2
# Es-2 = assay: as above; details: Gynecologic cancer cell panel viability, ATPlite luminescence, 48 h; series mostly up to 57.5 µM
# Summary of the method: as §2
# HeLa = assay: as above; details: Gynecologic cancer cell panel viability, ATPlite luminescence, 48 h; series mostly up to 57.5 µM
# Summary of the method: as §2
# Hek293T = assay: as above; details: Gynecologic cancer cell panel viability, ATPlite luminescence, 48 h, control line for the selectivity index; series mostly up to 57.5 µM
# Summary of the method: as §2
# JEG-3 = assay: as above; details: Gynecologic cancer cell panel viability, ATPlite luminescence, 48 h; series mostly up to 57.5 µM
# Summary of the method: as §2
# OV90 = assay: as above; details: Gynecologic cancer cell panel viability, ATPlite luminescence, 48 h; series mostly up to 57.5 µM
# Summary of the method: as §2
# CAOV3 = assay: as above; details: Gynecologic cancer cell panel viability, ATPlite luminescence, 48 h; series mostly up to 57.5 µM
# Summary of the method: as §2
# Potency is read from the fitted curve at half-maximal effect.
smiles,measurement,setting,value
COC(=O)CCc1cc2ccoc2c(OC)c1O[C@@H]1O[C@H](CO)[C@@H](O)[C@H](O)[C@H]1O,outcome,KB-3-1,inactive
same,max response,NIH3T3,0.737%
same,Potency,C33A,inactive
same,Potency,CASKI,inactive
same,Potency,Es-2,inactive
same,Potency,HeLa,inactive
same,Potency,Hek293T,inactive
same,Potency,JEG-3,inactive
same,Potency,OV90,inactive
C[C@H](NC(c1cccc(C[P+](=O)O)c1)[C@H](C)O)c1ccc(Cl)c(Cl)c1 (stereo partly specified),outcome,KB-3-1,inactive
same,max response,NIH3T3,3.54%
same,Potency,C33A,inactive
same,Potency,CASKI,inactive
same,Potency,Es-2,inactive
same,Potency,HeLa,inactive
same,Potency,Hek293T,inactive
same,Potency,JEG-3,inactive
same,Potency,OV90,inactive
Cc1cc(Nc2cc(N3CCN(C)CC3)nc(/C=C/c3ccccc3)n2)n[nH]1,Potency,KB-3-1,1.16 µM (active)
same,Potency,NIH3T3,2.31 µM (active)
same,Potency,C33A,28.2 µM (active)
same,Potency,CASKI,3.55 µM (active)
same,Potency,Es-2,inactive
CC1OC2OC(=O)C3(C)CC4=C(CO)C5=C(CC(=O)C4(C)C(C1=O)C23)C(C)(C)OC(=O)C5 (stereo unspecified),max response,KB-3-1,2.12%
same,max response,NIH3T3,-2.31%
same,Potency,C33A,inactive
same,Potency,CASKI,inactive
same,Potency,Es-2,inactive
same,Potency,HeLa,inactive
same,Potency,Hek293T,inactive
same,Potency,JEG-3,inactive
same,Potency,OV90,inactive
C=CC1C(OC2OC(CO)C(O)C(O)C2O)OC=C2C(=O)N3C(C(=O)O)Cc4c([nH]c5ccccc45)C3CC21 (stereo unspecified),max response,KB-3-1,6.21%
same,max response,NIH3T3,-3.8%
same,Potency,C33A,inactive
same,Potency,CASKI,inactive
same,Potency,Es-2,inactive
same,Potency,HeLa,inactive
same,Potency,Hek293T,inactive
same,Potency,JEG-3,inactive
same,Potency,OV90,inactive
O=C(c1ccc(/C=C/c2n[nH]c3ccccc23)cc1)N1CCNCC1,Potency,KB-3-1,5.8 µM (active)
same,Potency,NIH3T3,4.61 µM (active)
same,Potency,C33A,inactive
same,Potency,CAOV3,inactive
same,Potency,HeLa,2.24 µM (active)
same,Potency,Hek293T,inactive
same,Potency,OV90,8.91 µM (active)
C/C=C1\[C@H](O[C@@H]2O[C@H](CO)[C@@H](O)[C@H](O)[C@H]2O)OC=C2C(=O)OCCc3ccc(O)c(c3)Oc3ccc(cc3)CCOC(=O)C[C@H]21,max response,KB-3-1,-9.35%
same,max response,NIH3T3,-1.53%
same,Potency,C33A,inactive
same,Potency,CAOV3,inactive
same,Potency,Es-2,inactive
same,Potency,HeLa,inactive
same,Potency,Hek293T,inactive
same,Potency,OV90,inactive
CC1CCC2(C(=O)O)CCC3(C)C(=CCC4C5(C)CCC(OC(=O)/C=C/c6ccccc6)C(C)(C)C5CCC43C)C2C1C (stereo unspecified),max response,KB-3-1,3.54%
same,max response,NIH3T3,-3.46%
same,Potency,C33A,inactive
same,Potency,CASKI,inactive
same,Potency,Es-2,inactive
same,Potency,HeLa,inactive
same,Potency,Hek293T,inactive
same,Potency,JEG-3,inactive
same,Potency,OV90,inactive
Cn1c(=O)cc(N2CCCC(N)C2)n(Cc2cc(F)ccc2C#N)c1=O (stereo unspecified),max response,KB-3-1,-0.0728%
same,max response,NIH3T3,-2.76%
same,Potency,C33A,inactive
same,Potency,CASKI,inactive
same,Potency,Es-2,inactive
same,Potency,HeLa,inactive
same,Potency,Hek293T,inactive
same,Potency,JEG-3,inactive
same,Potency,OV90,inactive
C[C@@H]1O[C@@H](O[C@H]2[C@H](O[C@H]3CC[C@@]4(C)C(CC[C@]5(C)C4CC=C4[C@@H]6CC(C)(C)CC[C@]6(C(=O)O[C@@H]6OC[C@H](O)[C@H](O)[C@H]6O[C@@H]6O[C@@H](C)[C@H](O[C@@H]7O[C@H](CO)[C@@H](O)[C@H](O)[C@H]7O)[C@H](O)[C@H]6O)[C@H](O)C[C@]45C)C3(C)C)O[C@H](CO)[C@@H](O[C@@H]3OC[C@@H](O)[C@H](O)[C@H]3O)[C@@H]2O)[C@H](O)[C@H](O)[C@H]1O (stereo partly specified),outcome,KB-3-1,inactive
same,max response,NIH3T3,-3.79%
same,"activity change, negative = cytotoxicity",C33A,-7.19% [at 6.55 µM]
same,"activity change, negative = cytotoxicity",CASKI,6.32% [at 6.55 µM]
same,"activity change, negative = cytotoxicity",Es-2,0.0947% [at 6.55 µM]
same,"activity change, negative = cytotoxicity",HeLa,-17.4% [at 6.55 µM]
same,"activity change, negative = cytotoxicity",Hek293T,6.66% [at 6.55 µM]
same,"activity change, negative = cytotoxicity",JEG-3,5.72% [at 6.55 µM]
same,"activity change, negative = cytotoxicity",OV90,11.1% [at 6.55 µM]
CC(Oc1cc(-n2cnc3ccc(CN4CCN(C)CC4)cc32)sc1C(N)=O)c1ccccc1C(F)(F)F (stereo unspecified),Potency,KB-3-1,0.651 µM (active)
same,Potency,NIH3T3,8.2 µM (active)
same,Potency,C33A,8.91 µM (active)
same,Potency,Es-2,7.94 µM (active)
same,Potency,HeLa,3.55 µM (active)
same,Potency,JEG-3,5.62 µM (active)
same,Potency,OV90,inactive
COc1cc(Br)c(Nc2nc(-c3c(C)nc4ncccn34)cs2)c(Br)c1,Potency,KB-3-1,2.31 µM (active)
same,Potency,NIH3T3,1.46 µM (active)
same,Potency,C33A,inactive
same,Potency,CASKI,inactive
same,Potency,Es-2,8.91 µM (active)
CN(C)CCCCC(=O)Nc1ccc(NC(=S)NC(=O)c2ccc(C(C)(C)C)cc2)cc1,Potency,KB-3-1,14.6 µM (active)
same,Potency,NIH3T3,7.31 µM (active)
same,Potency,C33A,inactive
same,Potency,CASKI,inactive
same,Potency,JEG-3,inactive
CN(C)C/C=C/C(=O)Nc1cccc(C(=O)Nc2ccc(Nc3nccc(-c4cccnc4)n3)cc2)c1,Potency,KB-3-1,3.66 µM (active)
same,Potency,NIH3T3,10.3 µM (active)
same,Potency,C33A,12.6 µM (active)
same,Potency,CASKI,7.08 µM (active)
same,Potency,HeLa,20 µM (active)
same,Potency,OV90,10 µM (active)
CC1(C)[C@@H](O)CC[C@]2(C)[C@H]3CC=C4[C@@H]5C[C@](C)(C(=O)O)CC[C@]5(C)CC[C@@]4(C)[C@]3(C)CC[C@@H]12,max response,KB-3-1,8.76%
same,max response,NIH3T3,0.034%
same,Potency,C33A,inactive
same,Potency,CASKI,inactive
same,Potency,Es-2,inactive
same,Potency,HeLa,inactive
same,Potency,Hek293T,inactive
same,Potency,JEG-3,inactive
same,Potency,OV90,inactive
CC(=O)OC12COC1CC(O)C1(C)C(=O)C(O)C3=C(C)C(OC(=O)C(O)C(NC(=O)OC(C)(C)C)c4ccccc4)CC(O)(C(OC(=O)c4ccccc4)C21)C3(C)C (stereo unspecified),Potency,KB-3-1,0.0018 µM (active)
same,Potency,NIH3T3,0.0164 µM (active)
same,Potency,C33A,inactive
same,Potency,CAOV3,inactive
same,Potency,JEG-3,inactive
same,Potency,OV90,inactive
